The nature of assay [1]: inhibitors of TNFa-induced NFkB p65 translocation, primary screen, imaging, HUVEC, MLSMR starter and 10KST1 sets (AID 438;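 active = inhibition above 20% together with a positive visual image hit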;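 also: compound added about 3h40 before a 20 min TNFalpha stimulation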;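 as to inhibition: signal is the nuclear over cytoplasmic p65 intensity ratio per well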). Particulars: HUVEC TNFa-induced p65 nuclear translocation; cell count: measured here: nuclei count (cytotoxicity indicator), at 2.08 µM; inhibition: at 2 µM, stronger effect = higher value, 0% TNFa-plus-vehicle, 100% no-TNFa wells.
Assay [2] is described as follows: inhibitors of mutant huntingtin aggregation, primary screen, imaging, exon1htt(103Q)mCFP cells, high-content imaging (AID 483;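 active = visual image review flags a hit and inhibition of aggregation exceeds 20%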;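 also: compound exposure lasted 3 days before fixation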;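 as to nuclei count: percent of the per-plate median nuclei count of sample wells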). As to conditions: exon1htt(103Q)mCFP cell line, aggregate imaging, at 2 µM; inhibition of aggregation: stronger effect = higher value; nuclei count: measured here: cell count, toxicity.
Assay [3] in a line: inhibitors of E-selectin induction by TNFa, primary screen, imaging, HUVEC, immunofluorescence, MLSMR starter and 10KST1 sets (AID 487;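 active = visually confirmed hit in the image check and inhibition above 20%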;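 as to inhibition: signal is fraction of cell area covered by stained E-selectin grains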;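 as to nuclei count: 100% = median nuclei count of all wells on the same plate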). As to conditions: HUVEC TNFalpha-induced E-selectin immunofluorescence imaging, at 2 µM; inhibition: stronger effect = higher value; nuclei count: measured here: cell number, toxicity.
The nature of assay [4]: DUSP6 inhibitors restoring Erk phosphorylation by chemical complementation, primary imaging in DUSP6-transfected HeLa (AID 609;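 active = compounds giving at least 50% inhibition in the cell-based MKP-3 phosphatase rescue imaging test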;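 as to inhibition: phospho-Erk level distribution per well compared with pooled transfected vehicle control wells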). As to conditions: HeLa MKP-3 transfected, phospho-Erk imaging KS statistic, at 10 µM, cells stimulated with TPA for 15 min.
The target in assay [5] is Dual specificity protein phosphatase 6 (Homo sapiens) (UniProt Q16828). The description is as above. Particulars: HeLa MKP-3 transfected, phospho-Erk imaging KS statistic; at 10 µM; stronger effect = higher value; cells stimulated with TPA for 15 min.
Assay [6] has as its target Voltage-gated potassium channel subunit beta-2 (Rattus norvegicus) (UniProt P62483). Briefly: KvBeta enzyme negative modulators, primary screen, biochemical, NADPH fluorescence (AID 622;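 active = fluorescence slope higher than the sample average by over 3 SD, cut at about -0.22 in these data, passing the limit was not always enough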;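 also: slope of raw intensity against log time taken from 70 to 1610 s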). Particulars: recombinant KvBeta, 4-cyanobenzaldehyde reduction, at 10 µM, stronger effect = higher value.
For assay [7] the target is unchanged. Briefly: KvBeta positive modulators, primary screen, biochemical, NADPH fluorescence (AID 623;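 active = NADPH fluorescence slope more negative than the mean of all samples by about 3 SD, 99.7% confidence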;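 also: fluorescence intensity change per second fitted from 20 to 320 s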). Particulars: Recombinant KvBeta, NADPH fluorescence decrease slope, 10 min; at 10 µM; stronger effect = lower value.
In assay [8] the target is Muscarinic acetylcholine receptor M4 (Homo sapiens) (UniProt P08173). Briefly: compounds altering M4/GIRK thallium flux, either direction, primary screen, M4 allosteric agonist project, cell-based, HEK293 M4/GIRK, BTC-AM (AID 625;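 active = fluorescence slope after compound addition differing from the mean of all tested samples at 99.7% confidence, mostly higher but some lower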;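 also: thallium influx through GIRK channels coupled to M4 in HEK293 cells with BTC-AM dye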). Particulars: at 10 µM, actives lie on both sides.
The nature of assay [9]: inhibitors of larval lipid processing in zebrafish, primary screen, whole organism, PED6 fluorescence, gall bladder and intestine (AID 686).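 Also: larvae 5 to 7 days old with five fish per well; signal comes from phospholipase A2 cleavage of quenched PED6 carried via bile; overnight exposure to compound and PED6 before scoring.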 Particulars: Zebrafish larvae PED6 lipid processing, fluorescence scoring; screened at 20 µM (by protocol).
Assay [10] is described as follows: inhibitors of Chlamydomonas gravitaxis, primary screen, whole organism, Chlamydomonas reinhardtii, WT vs cilia-less mutant, absorbance, 96-well (AID 463189;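 active = inhibition at or above 50% relative to wild type and mutant plate controls; inactive = inhibition below 50%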;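 also: 0% = wild type cc124 cells in DMSO and 100% = ciliumless bld1 mutant cells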). As to conditions: OD600 absorbance, 2 days, at 10 µM, stronger effect = higher value.
Assay [11] in a line: inhibitors of Sendai virus-induced IRF3 signaling, primary screen, TLR/RLR signaling modifier project, cell-based, Sendai virus stimulus, luciferase, 10K MLSCN set (AID 602276;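 active = inhibition at or above 50% at 10 µM; inactive = inhibition below 50%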;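 also: firefly luciferase from ISG56 promoter only with Renilla not read in this screen; 0% = Sendai virus plus DMSO and 100% = medium plus DMSO without virus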). Particulars: HEK293 RL24 IRF3 luciferase reporter, at 10 µM, stronger effect = higher value. (A reporter such as luciferase makes a cellular process visible.)
Assay [12] can be described thus: inhibitors of poly I:C-induced TLR3 signaling, primary screen, cell-based, poly I:C stimulus, luciferase, 10K MLSCN set (AID 602277;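 active = inhibition of the reporter signal at or above 50%; inactive = inhibition below 50%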). Particulars: HEK293-TLR3 RL24 IRF3 luciferase reporter, at 10 µM, stronger effect = higher value.
Where [13] appears, read: measured here: cell density z-score.
Setting [14] is: measured here: nuclear c-Myc green intensity z-score.
Where [15] appears, read: measured here: nuclear pErk red intensity z-score, stronger effect = higher value.

Active and inactive are the calls of the source.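 The calls were made as follows, unless noted: active = a full or partial loss of lipid-probe fluorescence in the fish gall bladder, intestine or both, judged by eye; inactive = no fluorescence loss, or compound toxic to the fish.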

We go through 6 molecules from PubChem BioAssay.

Dual specificity protein phosphatase 6 (Homo sapiens), sequence (Q16828 whole entry, looked up): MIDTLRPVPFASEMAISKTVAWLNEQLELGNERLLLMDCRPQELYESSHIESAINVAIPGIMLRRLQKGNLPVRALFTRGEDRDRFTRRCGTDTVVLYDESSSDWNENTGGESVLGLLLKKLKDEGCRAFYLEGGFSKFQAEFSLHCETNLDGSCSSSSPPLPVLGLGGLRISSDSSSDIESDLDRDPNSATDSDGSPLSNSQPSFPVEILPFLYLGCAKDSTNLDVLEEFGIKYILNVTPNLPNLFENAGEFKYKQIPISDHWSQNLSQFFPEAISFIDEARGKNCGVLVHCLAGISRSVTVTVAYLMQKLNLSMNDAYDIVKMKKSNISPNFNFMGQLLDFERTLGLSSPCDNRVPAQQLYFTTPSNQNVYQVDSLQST
Voltage-gated potassium channel subunit beta-2 (Rattus norvegicus), sequence (P62483 whole entry, looked up): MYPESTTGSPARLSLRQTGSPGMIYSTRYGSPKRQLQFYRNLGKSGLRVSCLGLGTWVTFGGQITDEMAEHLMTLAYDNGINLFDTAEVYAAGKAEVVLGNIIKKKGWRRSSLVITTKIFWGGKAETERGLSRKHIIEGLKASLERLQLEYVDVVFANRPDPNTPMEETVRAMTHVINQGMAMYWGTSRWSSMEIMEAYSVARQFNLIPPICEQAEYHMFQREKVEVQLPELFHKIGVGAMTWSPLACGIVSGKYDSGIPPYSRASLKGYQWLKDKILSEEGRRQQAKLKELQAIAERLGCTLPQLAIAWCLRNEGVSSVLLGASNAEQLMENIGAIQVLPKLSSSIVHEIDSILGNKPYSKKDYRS
Muscarinic acetylcholine receptor M4 (Homo sapiens), sequence (P08173 whole entry, looked up): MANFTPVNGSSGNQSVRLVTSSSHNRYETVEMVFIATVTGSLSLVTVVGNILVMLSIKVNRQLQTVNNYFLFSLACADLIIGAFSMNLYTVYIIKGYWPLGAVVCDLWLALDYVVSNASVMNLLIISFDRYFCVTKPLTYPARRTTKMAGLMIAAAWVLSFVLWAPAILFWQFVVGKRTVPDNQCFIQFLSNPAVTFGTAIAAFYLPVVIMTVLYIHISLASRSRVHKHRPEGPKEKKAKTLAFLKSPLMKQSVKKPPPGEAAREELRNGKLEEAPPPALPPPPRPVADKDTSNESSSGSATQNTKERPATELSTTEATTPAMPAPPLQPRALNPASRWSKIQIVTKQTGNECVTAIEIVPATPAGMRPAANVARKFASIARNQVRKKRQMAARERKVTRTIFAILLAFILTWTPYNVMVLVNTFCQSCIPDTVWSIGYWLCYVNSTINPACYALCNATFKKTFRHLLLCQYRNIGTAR

With `COc1ccc(CCn2c(=N)c(C#N)cc3c(=O)n4ccccc4nc32)cc1`, the cell count in [1] was 529. In addition, the inhibition – broadly, the relative decrease from the control value, in per cent – in assay [1] was 1.4% (inactive); in assay [3], -65.9% (inactive); in assay [5], 24.3% (inactive); in [10], 32.6% (inactive); in assay [11], 13.2% (inactive); in [12], 2.91% (inactive). The inhibition of aggregation in [2] was -0.9% (inactive). Moreover, the nuclei count was 100% in assay [2] and 105% in [3]. The z-score is 1.77 in [4] (setting [13]), -0.331 in assay [4] (setting [14]) and -0.629 in assay [4] (setting [15]). Moreover, the fluorescence slope in [6] was -0.447 (inactive); in assay [8], 0.00759 (inactive). In [7], the NADPH fluorescence slope is -1.4e-05 (inactive). The result in assay [9] was inactive.

Take `CCOC(=O)c1ccc(N=Cc2nc(-c3ccccc3)oc2OC(C)=O)cc1`: the cell count in assay [1] amounted to 794. For the same molecule, the inhibition is -6.6% (inactive) in [1]; -0.4% (inactive) in [3]; 11.3% (inactive) in assay [5]; 23.8% (inactive) in assay [10]; 4.63% (inactive) in assay [11]; 11.1% (inactive) in assay [12]. Moreover, the inhibition of aggregation in [2] was -2.7% (inactive). The nuclei count was 98.2% in [2] and 120% in [3]. For the same molecule, the z-score in [4] (setting [13]) was 0.0584; in assay [4] (setting [14]) it was 0.0892; in assay [4] (setting [15]) it was -0.36. Also, the fluorescence slope in [6] is -0.395 (inactive); in [8], 0.00761 (inactive). In addition, the NADPH fluorescence slope in assay [7] was -5.5e-05 (inactive). Also, the outcome in assay [9] was “inactive; toxic”.

For the molecule `CCOC(=O)CC(C#N)c1cn(C)c2ccccc12` (configuration not stated), in assay [1], the cell count was 657. For the same molecule, the inhibition in assay [1] was -0.6% (inactive); in assay [3], 8.5% (inactive); in assay [5] it was -7.28% (inactive); in assay [10], 13.1% (inactive); in [11] it was 21.5% (inactive); in assay [12] it was 28.2% (inactive). Moreover, in assay [2], the inhibition of aggregation is 2.2% (inactive). In addition, the nuclei count stood at 104% in assay [2] and 135% in assay [3]. The z-score in assay [4] (setting [13]) is -1.04; in assay [4] (setting [14]), 0.465; in assay [4] (setting [15]), 0.369. In addition, the fluorescence slope in [6] was -0.46 (inactive); in assay [8] it was 0.00661 (inactive). Besides, the NADPH fluorescence slope in assay [7] is -3.8e-05 (inactive). In assay [9], the call was inactive.

Regarding `CC(=O)C1=C(O)C(=O)N(c2ccc(C(=O)O)cc2)C1c1ccccc1` (configuration not stated), in [1], the cell count is 669. Further, the inhibition in assay [1] is 4.5% (inactive); in assay [3], -53.3% (inactive); in assay [5], 2.46% (inactive); in assay [10], -2.45% (inactive); in [11], 16.8% (inactive); in assay [12] it was 17.1% (inactive). The inhibition of aggregation in assay [2] was 10.3% (inactive). For the same molecule, the nuclei count in assay [2] was found to be 101%; in [3], 112%. For the same molecule, the z-score in [4] (setting [13]) was 1.33; in assay [4] (setting [14]), -0.568; in assay [4] (setting [15]), -0.179. The values for the fluorescence slope in assay [6] and in [8] were -0.428 (inactive) and 0.00575 (inactive), respectively. Further, the NADPH fluorescence slope in assay [7] is -5.9e-06 (inactive). Moreover, in [9], the molecule was called inactive.

Take `COc1cc(NC(=O)NC(C)(C(F)(F)F)C(F)(F)F)cc(OC)c1OC`: in assay [1], the cell count is 664. Further, the inhibition was -5.8% (inactive) in [1]; -50% (inactive) in assay [3]; -1.98% (inactive) in assay [5]; 14.3% (inactive) in assay [10]; 10.8% (inactive) in assay [11]; 13.7% (inactive) in [12]. Besides, in assay [2], the inhibition of aggregation is -0.5% (inactive). Besides, the nuclei count in assay [2] stood at 83%; in [3], 140%. In addition, the z-score is 0.222 in [4] (setting [13]), -0.586 in [4] (setting [14]) and 1.46 in assay [4] (setting [15]). Besides, the values for the fluorescence slope in assay [6] and in assay [8] were -0.48 (inactive) and 0.00489 (inactive), respectively. Also, the NADPH fluorescence slope in assay [7] is -6.8e-05 (inactive). In addition, in assay [9], the outcome was inactive.

Consider `COc1ccc2c(c1)[nH]c1c(=O)n(CC3CCCO3)cnc12` (configuration not stated), for which the cell count in assay [1] stood at 702. Moreover, the inhibition in assay [1] is -0.4% (inactive); in assay [3] it was -39.2% (inactive); in [5], -2.91% (inactive); in assay [10], 0.053% (inactive); in assay [11] it was -17.6% (inactive); in [12], -27.5% (inactive). Besides, the inhibition of aggregation in [2] is 5.9% (inactive). Also, the nuclei count in assay [2] was 73.4%; in assay [3] it was 133%. The z-score was 1.51 in assay [4] (setting [13]), -0.546 in assay [4] (setting [14]) and -1.36 in assay [4] (setting [15]). Further, the fluorescence slope is -0.423 (inactive) in [6] and 0.00561 (inactive) in [8]. Moreover, in assay [7], the NADPH fluorescence slope was -4.3e-05 (inactive). In [9], the result was inactive.
